Measured values reported in PubChem BioAssay (NCI).
This is part of a sample that, as a whole, favours compounds with a hit. Of some 79,000 tested, about 15% had one in any assay. The source made the active and inactive calls. No stated cut-off is given here; in the data, active means growth inhibition above about 70%; inactive means the rest.

What was measured:
[1] = NCI Yeast Anticancer Drug Screen. Data for the rad52 strain (AID 147);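 further: 0% = growth of vehicle-treated control cultures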; settings: S. cerevisiae rad52 mutant growth inhibition, hits give high values
Summary of the method: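 Growth of repair-deficient yeast cells was compared between compound-treated and vehicle-treated cultures to give percent inhibition.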

[2] = NCI Yeast Anticancer Drug Screen. Data for the wt1 strain (AID 149);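 further: 0% = growth of vehicle-treated wt1 cultures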; settings: S. cerevisiae wt1 strain (SPY 50644) growth inhibition, hits give high values
Summary of the method: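 Measured: growth of wt1 yeast under compound versus vehicle treatment, reported as inhibition.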

[3] = NCI Yeast Anticancer Drug Screen. Data for the rad50EPP+ strain (AID 151);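 further: 0% = growth of vehicle-treated control cultures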; settings: S. cerevisiae rad50 mutant strain, hits give high values
Summary of the method: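 Measured: growth inhibition of rad50EPP+ yeast. Reference: vehicle-treated controls. Screen uses strains with defined genetic alterations in DNA damage repair or cell cycle control.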

[4] = NCI Yeast Anticancer Drug Screen. Data for the rad50 strain (AID 155);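 further: 0% = growth of vehicle-only cultures of the same strain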; settings: S. cerevisiae rad50 strain growth inhibition, hits give high values
Summary of the method: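 Growth of the mutant yeast was measured after compound exposure and referenced to vehicle-treated cultures.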

[5] = NCI Yeast Anticancer Drug Screen. Data for the mec2-1 strain (AID 157); settings: S. cerevisiae mec2-1 strain, hits give high values
Summary of the method: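 Compounds were applied to mec2-1 yeast cells. Their growth was then compared with that of vehicle-treated cultures to give growth inhibition.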

[6] = NCI Yeast Anticancer Drug Screen. Data for the rad14 strain (AID 159);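 further: 0% = growth of vehicle-treated control cultures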; settings: S. cerevisiae rad14 strain growth inhibition, hits give high values
Summary of the method: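 Here, inhibition of yeast growth was measured after compound exposure, using a strain with a genetic defect in DNA damage repair and vehicle-treated cultures as the reference.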

[7] = NCI Yeast Anticancer Drug Screen. Data for the sgs1 mgt1 strain (AID 161);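 further: 0% = growth of cultures given vehicle only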; settings: S. cerevisiae sgs1 mgt1 strain, hits give high values
Summary of the method: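 Percent growth inhibition was derived by comparing compound-exposed mutant yeast with vehicle-exposed cultures. The strain carries alterations in DNA damage repair.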

[8] = NCI Yeast Anticancer Drug Screen. Data for the CLN2oe strain (AID 163);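 further: 0% = growth of vehicle-only control cultures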; settings: S. cerevisiae CLN2oe strain, hits give high values
Summary of the method: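 Cells of an engineered yeast line with disturbed cell-cycle regulation are treated with compound. Inhibition of growth is then calculated relative to the vehicle-treated reference.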

[9] = NCI Yeast Anticancer Drug Screen. Data for the cln2 rad14 strain (AID 165);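 further: 0% = growth equal to vehicle treated cultures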; settings: S. cerevisiae cln2 rad14 strain, hits give high values
Summary of the method: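 Strain: cln2 rad14 yeast, altered in cell cycle control and DNA damage repair. Read-out: growth inhibition vs vehicle.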

[10] = NCI Yeast Anticancer Drug Screen. Data for the bub3 strain (AID 167); settings: S. cerevisiae bub3 mutant strain, hits give high values
Summary of the method: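 Whole-cell yeast assay. The mutant strain was incubated with compounds, and growth inhibition was determined by comparison with vehicle-treated cells.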

[11] = NCI Yeast Anticancer Drug Screen. Data for the wt2 strain (AID 169);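 further: 0% = growth of vehicle-treated yeast cultures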; settings: S. cerevisiae wt2 strain growth inhibition, hits give high values
Summary of the method: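 Growth of compound-treated yeast is measured and expressed as inhibition relative to vehicle-only controls.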

[12] = NCI Yeast Anticancer Drug Screen. Data for the sgs1 strain (AID 173);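 further: 0% = growth of vehicle-only control cultures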; settings: S. cerevisiae sgs1 mutant, hits give high values
Summary of the method: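 Strain with an altered DNA repair or cell cycle pathway exposed to compound. Growth then measured. Value = inhibition versus vehicle control.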

[13] = NCI Yeast Anticancer Drug Screen. Data for the mlh1 rad18 strain (AID 175); settings: S. cerevisiae mlh1 rad18 strain growth inhibition, hits give high values
Summary of the method: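 A repair-deficient yeast strain is exposed to test compound, and growth is scored relative to vehicle-treated controls.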

[14] = NCI Yeast Anticancer Drug Screen. Data for the rad18 strain (AID 177); settings: S. cerevisiae rad18 mutant growth inhibition, hits give high values
Summary of the method: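 DNA-repair-defective yeast; compound treatment; growth inhibition scored against vehicle.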

[15] = at 5.0 µM (retest, dose inferred, filed as 0.5)
[16] = at 50.0 µM (retest, dose inferred, filed as 5.0)

Measured: growth inhibition

O=C1c2ccccc2C(=O)c2cc(CBr)ccc21
inactive: [1]; at 1.2 µM 5% | [1]; at 3.7 µM 16% | [1]; at 11.0 µM 21% | [2]; at 1.2 µM 0% | [2]; at 3.7 µM 0% | [2]; at 11.0 µM -1% | [2]; at 33.0 µM 18% | [2]; at 100.0 µM 53% | [3]; at 1.2 µM 27% | [3]; at 3.7 µM 56% | [4]; at 1.2 µM 2% | [4]; at 3.7 µM 14% | [4]; [15] 48% | [4]; at 11.0 µM 29% | [5]; at 1.2 µM 1% | [5]; at 3.7 µM 2% | [5]; [15] 32% | [5]; at 11.0 µM 5% | [5]; at 33.0 µM 32% | [6]; at 1.2 µM -2% | [6]; at 3.7 µM 6% | [6]; at 11.0 µM 12% | [6]; at 33.0 µM 53% | [7]; [15] 54% | [8]; at 1.2 µM 1% | [8]; at 3.7 µM 5% | [8]; at 11.0 µM 8% | [8]; at 33.0 µM 28% | [8]; at 100.0 µM 61% | [9]; [15] 33% | [9]; at 50.0 µM 57.5% | [10]; at 1.2 µM 1% | [10]; at 3.7 µM 0% | [10]; [15] 30% | [10]; at 11.0 µM 1% | [10]; at 33.0 µM 26% | [10]; at 100.0 µM 54% | [11]; at 1.2 µM 9% | [11]; at 3.7 µM 3% | [11]; at 11.0 µM 13% | [11]; at 33.0 µM 18% | [11]; at 100.0 µM 69% | [12]; at 1.2 µM -2% | [12]; at 3.7 µM -14% | [12]; at 11.0 µM 23% | [13]; [15] 63% | [14]; at 1.2 µM 2% | [14]; at 3.7 µM 10% | [14]; at 11.0 µM 23%
active: [1]; at 33.0 µM 79% | [1]; at 100.0 µM 91% | [3]; at 11.0 µM 73% | [3]; at 33.0 µM 94% | [3]; at 100.0 µM 95% | [4]; at 33.0 µM 82% | [4]; [16] 90% | [4]; at 50.0 µM 99.2% | [4]; at 100.0 µM 92% | [5]; [16] 77% | [5]; at 50.0 µM 90% | [5]; at 100.0 µM 71% | [6]; at 100.0 µM 89% | [7]; [16] 89% | [7]; at 50.0 µM 99.2% | [9]; [16] 76% | [10]; [16] 79% | [10]; at 50.0 µM 86.2% | [12]; at 33.0 µM 74% | [12]; at 100.0 µM 94% | [13]; [16] 92% | [13]; at 50.0 µM 96% | [14]; at 33.0 µM 78% | [14]; at 100.0 µM 93%
